Compounds with a hit are over-represented: about 3% of the library has one in this group of screens.
Mcl1-Noxa inh – Mcl-1/Noxa interaction inhibition; Q07820; TR-FRET Mcl-1/Noxa peptide binding, 2 h; inhibition, % at 21.7 µM; 1.5% of 220,000 active;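 active means compounds that cut the protein-peptide binding signal by more than 50% relative to plate controls in a single-dose test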;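 further: His-tagged Mcl-1 with rhodamine Noxa BH3 peptide and terbium anti-His antibody; 0% = Mcl-1 plus Noxa peptide wells and 100% = peptide-only wells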
Target sequence (Q07820 whole entry, looked up): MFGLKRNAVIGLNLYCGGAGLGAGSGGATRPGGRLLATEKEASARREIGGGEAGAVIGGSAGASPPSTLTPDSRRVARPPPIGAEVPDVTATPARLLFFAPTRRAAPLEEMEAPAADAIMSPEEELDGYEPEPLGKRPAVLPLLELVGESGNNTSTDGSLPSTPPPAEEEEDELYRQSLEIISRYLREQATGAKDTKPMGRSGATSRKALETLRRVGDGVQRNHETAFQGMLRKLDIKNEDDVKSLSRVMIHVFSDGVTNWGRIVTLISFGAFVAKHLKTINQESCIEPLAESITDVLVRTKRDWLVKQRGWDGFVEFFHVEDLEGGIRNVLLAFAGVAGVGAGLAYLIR
Arbovirus inh – blocks arbovirus infection; arbovirus infection cell-based antiviral screen; 0.37% of 200,000 active; inhibition, % at 10 µM; AID 1251; in the data active means inhibition above about 30%
Mcl1 Bid PPI – disrupts binding of human Mcl-1 to Bid peptide; Q07820; TR-FRET Mcl-1/Bid-Dy647 peptide binding, 1536-well; inhibition, % at 21.7 µM; 0.97% of 220,000 active; AID 1021;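 active means compounds that cut the binding signal by more than half at the single screening dose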;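 further: His-tagged Mcl-1 with europium anti-His antibody binding Bid BH3 peptide; 0% = Mcl-1 plus peptide wells and 100% = peptide-only wells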
Bim-Mcl-1 – inhibitors of Bim-Mcl-1 interaction, human. Q07820. Bead-based flow cytometry, Bim peptide-Mcl-1 binding. inhibition, % at 10 µM. 0.1% of 190,000 active. AID 1009; in the data active means inhibition above about 40%;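 further: 0% = no compound tracer wells and 100% = peptide blocker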
14-3-3 Bad PPI – disrupts binding of bovine 14-3-3 zeta to phospho-Bad peptide; 0.71% of 220,000 active; AID 781; P63103; inhibition, % at 21.7 µM; TR-FRET 14-3-3zeta/Dy647-pBad peptide displacement, 1 h;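 active means inhibition above about 70%, limit read from the data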;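 further: 0% = full 14-3-3 plus peptide FRET controls and 100% = background without 14-3-3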
Target sequence (P63103 whole entry, looked up): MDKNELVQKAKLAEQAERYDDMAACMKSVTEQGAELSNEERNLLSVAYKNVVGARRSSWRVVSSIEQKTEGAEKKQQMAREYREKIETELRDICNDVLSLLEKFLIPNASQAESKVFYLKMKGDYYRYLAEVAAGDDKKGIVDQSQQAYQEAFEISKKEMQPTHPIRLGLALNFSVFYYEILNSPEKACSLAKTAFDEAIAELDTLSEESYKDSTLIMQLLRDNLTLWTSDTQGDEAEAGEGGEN
* = called active by the depositor.

How did Oc1ccc(C2Nc3cccc4cccc(c34)N2)c(O)c1 do in these assays?
Mcl1-Noxa inh: 102.6*; Arbovirus inh: 5.2; Mcl1 Bid PPI: 19.1; Bim-Mcl-1: 7.0; 14-3-3 Bad PPI: -12.6

How did COc1cccc(NC(=O)C(NCC(C)(C)CN(C)C)c2ccccc2)c1 (centres undefined) do in these assays?
Mcl1-Noxa inh: 34.5; Arbovirus inh: 5.6; Mcl1 Bid PPI: 32.1; Bim-Mcl-1: -3.0; 14-3-3 Bad PPI: 70.3*

How did CN(C)c1ccc(NC(=O)Nc2cccc(Cl)c2)cc1 do in these assays?
Mcl1-Noxa inh: 75.9*; Arbovirus inh: -16.6; Mcl1 Bid PPI: 0.7; Bim-Mcl-1: -5.0; 14-3-3 Bad PPI: -0.3

How did O=C(NNc1c2ccccc2nc2ccccc12)c1ccccc1O do in these assays?
Mcl1-Noxa inh: 63.6*; Arbovirus inh: -7.3; Mcl1 Bid PPI: 22.9; Bim-Mcl-1: -18.0; 14-3-3 Bad PPI: 2.9

How did COc1cc(/C=N/NC(=O)c2ccc(COc3ccccc3Cl)o2)cc(Br)c1O do in these assays?
Mcl1-Noxa inh: 72.6*; Arbovirus inh: 1.2; Mcl1 Bid PPI: 40.4; Bim-Mcl-1: -19.0; 14-3-3 Bad PPI: 37.7

Results for O=C(COC(=O)CCCc1c[nH]c2ccccc12)Nc1ccc2c(c1)OCO2 ?
Mcl1-Noxa inh: 55.6*; Arbovirus inh: 2.6; Mcl1 Bid PPI: -31.8; Bim-Mcl-1: -6.0; 14-3-3 Bad PPI: -13.2

Results for Cc1ccc(NC(=O)c2ccco2)cc1C ?
Mcl1-Noxa inh: -6.3; Arbovirus inh: -1.4; Mcl1 Bid PPI: -6.4; Bim-Mcl-1: -1.0; 14-3-3 Bad PPI: -3.2

How did COC(=O)c1ccc(Oc2nc(Nc3ccccc3)nc(N(C)C)n2)cc1 do in these assays?
Mcl1-Noxa inh: 14.9; Arbovirus inh: -7.0; Mcl1 Bid PPI: -9.3; Bim-Mcl-1: 0.0; 14-3-3 Bad PPI: -2.7

Results for Cc1cc(C)c2cc3c(N)c(C(=O)Nc4c(C)[nH]c(=O)[nH]c4=O)sc3nc2c1 ?
Mcl1-Noxa inh: 54.4*; Arbovirus inh: 8.9; Mcl1 Bid PPI: -27.5; Bim-Mcl-1: -24.0; 14-3-3 Bad PPI: 33.4

What do the screens show for `O=C(CSc1nnc(-c2ccncc2)n1Cc1ccccc1)NC1CCCc2ccccc21` (centres undefined)?
Mcl1-Noxa inh: 15.2; Arbovirus inh: -1.9; Mcl1 Bid PPI: -26.6; Bim-Mcl-1: -3.0; 14-3-3 Bad PPI: -15.4

How did Cc1cc(C(=O)N/N=C/c2ccc([N+](=O)[O-])o2)c(C)o1 do in these assays?
Mcl1-Noxa inh: 15.3; Mcl1 Bid PPI: -19.7; 14-3-3 Bad PPI: 0.7

Results for C=CCSc1ncc(C#N)c(N)n1 ?
Mcl1-Noxa inh: -10.2; Arbovirus inh: 0.6; Mcl1 Bid PPI: -1.8; Bim-Mcl-1: 0.0; 14-3-3 Bad PPI: -3.2

How did O=S(=O)(NCC1CCCO1)c1ccc(S(=O)(=O)N(Cc2ccc(F)cc2)Cc2ccccn2)cc1 (centres undefined) do in these assays?
Mcl1-Noxa inh: 5.1; Arbovirus inh: -0.3; Mcl1 Bid PPI: -12.2; Bim-Mcl-1: -2.0; 14-3-3 Bad PPI: 7.5

Results for CCCCCn1c(N)c(-c2nc3ccccc3o2)c2c([N+](=O)[O-])nn(CC)c(=O)c21 ?
Mcl1-Noxa inh: 97.3*; Arbovirus inh: -16.1; Mcl1 Bid PPI: 60.5*; Bim-Mcl-1: 2.0; 14-3-3 Bad PPI: 33.8

How did O=C(O)Cc1ccc(O)c(O)c1 do in these assays?
Mcl1-Noxa inh: 37.5; Mcl1 Bid PPI: -65.2; 14-3-3 Bad PPI: 0.2

What do the screens show for `CCC(C)(C)n1nnnc1CN(Cc1ccc(Cl)cc1)Cc1ccco1`?
Mcl1-Noxa inh: 35.8; Arbovirus inh: -12.7; Mcl1 Bid PPI: 56.9*; Bim-Mcl-1: 2.0; 14-3-3 Bad PPI: -10.6

Results for Fc1cccc(CN2CCCCCCC2)c1 ?
Mcl1-Noxa inh: 33.0; Arbovirus inh: 6.1; Mcl1 Bid PPI: 41.9; Bim-Mcl-1: -5.0; 14-3-3 Bad PPI: 78.3*

What do the screens show for `Nc1nc(NCc2ccco2)nc(Nc2cccc(F)c2)c1[N+](=O)[O-]`?
Mcl1-Noxa inh: -1.8; Mcl1 Bid PPI: -1.9; 14-3-3 Bad PPI: 2.1

Results for CC(=C/c1ccccc1)/C=C1/SC(N2CCOCC2)=NC1=O ?
Mcl1-Noxa inh: 39.9; Arbovirus inh: -9.6; Mcl1 Bid PPI: 63.7*; Bim-Mcl-1: 0.0; 14-3-3 Bad PPI: 7.2

What do the screens show for `COc1ccc(O)c(C(=O)/C=C/c2cc3ccccc3o2)c1`?
Mcl1-Noxa inh: 14.3; Mcl1 Bid PPI: 67.5*; 14-3-3 Bad PPI: 0.1

How did Cc1cccc(CN2CCN(C(=O)CCc3nnc(C4CCCCC4)o3)CC2)c1 do in these assays?
Mcl1-Noxa inh: 7.9; Arbovirus inh: 2.0; Mcl1 Bid PPI: -16.3; Bim-Mcl-1: -3.0; 14-3-3 Bad PPI: -3.9

Results for C=CCNC(=O)c1onc(CSc2ccc(C(C)C)cc2)c1C(=O)O ?
Mcl1-Noxa inh: 11.5; Arbovirus inh: 35.5*; Mcl1 Bid PPI: 9.5; Bim-Mcl-1: -1.0; 14-3-3 Bad PPI: 18.8

What do the screens show for `CCCOc1ccc(N2C(=O)C/C(=C\c3ccccc3)C2=O)cc1`?
Mcl1-Noxa inh: -13.2; Mcl1 Bid PPI: -31.3; 14-3-3 Bad PPI: 0.8

How did CC(=O)NCC(=O)NNC1CC(=O)N(c2cccc(Cl)c2)C1=O (centres undefined) do in these assays?
Mcl1-Noxa inh: 1.8; Mcl1 Bid PPI: -15.8; 14-3-3 Bad PPI: 3.9

How did O=C(Oc1ccc(NC2=C(Cl)C(=O)c3ccccc3C2=O)cc1)c1ccc([N+](=O)[O-])cc1 do in these assays?
Mcl1-Noxa inh: 92.2*; Arbovirus inh: -36.9; Mcl1 Bid PPI: 70.3*; Bim-Mcl-1: -2.0; 14-3-3 Bad PPI: 25.1

Results for COc1ccc(/C=C/c2nc3ccccc3n2Cc2ccc(OC)c(OC)c2)cc1 ?
Mcl1-Noxa inh: 7.3; Arbovirus inh: -16.1; Mcl1 Bid PPI: -21.9; Bim-Mcl-1: 0.0; 14-3-3 Bad PPI: -5.1

What do the screens show for `Cc1ccccc1S(=O)(=O)Nc1ncnc2scc(-c3ccccc3)c12`?
Mcl1-Noxa inh: 1.0; Arbovirus inh: 57.8*; Mcl1 Bid PPI: 15.9; Bim-Mcl-1: 0.0; 14-3-3 Bad PPI: -1.6

What do the screens show for `COc1cc(/C=C2\SC(=N)N(c3ccc(F)cc3)C2=O)ccc1O`?
Mcl1-Noxa inh: 53.2*; Arbovirus inh: 5.0; Mcl1 Bid PPI: -18.0; Bim-Mcl-1: 0.0; 14-3-3 Bad PPI: 7.1

What do the screens show for `O=C(NCCc1ccccc1)C1CCN(Cc2ccccc2F)CC1`?
Mcl1-Noxa inh: 7.7; Arbovirus inh: -4.8; Mcl1 Bid PPI: 11.3; Bim-Mcl-1: -6.0; 14-3-3 Bad PPI: 0.7

Results for CC1(c2ccccc2)CC(C)(C)n2c(O)c(C3=NC(=S)NC3=O)c3cccc1c32 (centres undefined) ?
Mcl1-Noxa inh: 60.2*; Mcl1 Bid PPI: 21.6; 14-3-3 Bad PPI: 11.3

How did CCN(CC)c1ccc(/C=N/NC(=S)NC)c(O)c1 do in these assays?
Mcl1-Noxa inh: -9.9; Arbovirus inh: -21.3; Mcl1 Bid PPI: -19.1; Bim-Mcl-1: -5.0; 14-3-3 Bad PPI: -17.1

From PubChem BioAssay
